Source: PubChem
RE007 growth inh: less growth of the S. pombe RE007 Vpr strain. S. pombe RE007 Vpr strain, BacTiter-Glo ATP luminescence, 24 h. AID 651644. Potency, µM (doses to about 92.2 µM), for the others: at the highest dose activity change, negative = less growth, actives largely listed as inhibitors. actives 0.21% (n = 360,000); active means well fitted falling curve with a large enough effect; inconclusive means small, poorly fitted or top-dose-only effect; inactive means no such curve, though single readings can be large or run the other way; further: nearly all actives have a fitted effect of over 50% in size
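Fission yeast strain RE007, carrying one chromosomally integrated HIV-1 vpr copy, was seeded at OD 0.01 in PMG+AL medium with 23 nL pinned compound. After 24 h at 30 °C and 99% humidity, viability was read by BacTiter-Glo luminescence.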
AMA1-RON2 inh: inhibitors of Plasmodium falciparum AMA1-RON2 interaction. AlphaScreen AMA1-biotinylated RON2 peptide binding. actives 0.2% (n = 360,000). Potency, µM (series often up to 58.2 µM), inactives show at the highest dose activity change, negative = inhibition, hits mostly inhibitors;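 further: 0% = vehicle wells and -100% = peptide control; nearly all actives have a fitted effect of over 45% in size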
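AMA1 (3D7) with his tag at 25 nM final met compounds first, then biotinylated RON2 peptide at 25 nM; detection used donor plus acceptor beads, 10 µg/mL apiece, read by AlphaScreen after 30 min at room temperature.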
Vaccinia Venus: vaccinia inhibition (Venus reporter); AID 720580; Vaccinia virus Venus reporter expression, fluorescence; actives 0.46% (n = 330,000); Potency, µM (doses to about 36.5 µM), inactives show at the highest dose activity change, negative = inhibition, hits mostly inhibitors; calls by dose curve; tested in A549 cells; further: nearly all actives have a fitted effect of over 30% in size
Tb PYK inh: T. brucei pyruvate kinase inhibition; TbPYK enzyme, Kinase-Glo Plus ATP luminescence, 45 min; Potency, µM (doses to about 76.8 µM), inactives show at the highest dose activity, negative = inhibition, hits mostly inhibitors; actives 0.12% (n = 410,000); AID 624173; Q57TT1; further: nearly all actives have a fitted effect of over 50% in size
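Screened from lowest to highest concentration, compounds were pinned into TbPYK/substrate mixtures, and ADP (130 uM final) was added. Plates sat at room temperature for 45 min prior to Kinase-Glo Plus detection by luminescence.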
Vaccinia mCherry: inhibitors of vaccinia virus infection (mCherry reporter signal). Vaccinia virus mCherry reporter infection, fluorescence. Potency, µM (series often up to 36.5 µM), for inactives: at the top dose activity change, negative = inhibition, actives largely listed as inhibitors. actives 0.63% (n = 310,000); calls by dose curve; tested in A549 cells; further: nearly all actives have a fitted effect of over 35% in size
LmPK inh: LmPK (Leishmania mexicana) enzyme inhibition; Q27686; actives 0.37% (n = 290,000); purified LmPK, Kinase-Glo ATP luminescence, 1 h; AID 1721; Potency, µM (titrated, usually from 57.5 µM), for the others: at the highest dose activity change, negative = inhibition, hits mostly inhibitors
Target sequence (Q27686 whole entry, looked up): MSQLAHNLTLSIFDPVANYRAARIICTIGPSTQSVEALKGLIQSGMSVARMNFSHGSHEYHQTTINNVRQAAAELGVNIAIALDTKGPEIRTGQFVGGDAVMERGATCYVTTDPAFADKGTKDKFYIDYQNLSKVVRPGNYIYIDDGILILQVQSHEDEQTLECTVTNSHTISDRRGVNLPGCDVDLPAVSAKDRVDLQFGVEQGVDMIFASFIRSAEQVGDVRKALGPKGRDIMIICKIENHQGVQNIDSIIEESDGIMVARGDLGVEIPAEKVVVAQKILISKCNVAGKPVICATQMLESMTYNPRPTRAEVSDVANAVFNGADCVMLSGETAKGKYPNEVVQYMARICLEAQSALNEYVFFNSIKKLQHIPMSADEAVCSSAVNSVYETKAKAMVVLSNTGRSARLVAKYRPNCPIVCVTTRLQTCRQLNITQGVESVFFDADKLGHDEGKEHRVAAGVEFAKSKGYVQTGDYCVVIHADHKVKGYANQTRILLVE
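qHTS format; LmPK 0.1 nM; substrates PEP 0.5 mM and ADP 0.1 mM. One-hour room-temperature incubation, then coupled luciferase luminescence; 0.5 nM enzyme wells mark activation.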
* hit, by the source's call; i = inactive; ? = inconclusive; . = no result given; [ ] = dose if it differs, or a comment. Only some compounds are listed: those with a hit (about 1.3% of all), similar ones and a draw of the others. Unless noted, the call rests on the fitted dose curve; in most records, active means well fitted curve in the direction sought with a large enough effect; inconclusive means small, poorly fitted or top-dose-only effect, or another doubt; inactive means no such curve, though single readings can be large; an effect the other way counts as inactive or inconclusive. Unless noted, on the % scale 0 is the no-effect control and ±100 the full control effect; potency means the concentration at half of the fitted maximal effect.

SMILES | RE007 growth inh | AMA1-RON2 inh | Vaccinia Venus | Tb PYK inh | Vaccinia mCherry | LmPK inh
O=C(N/N=C\c1cc(Br)ccc1O)c1ccc(S(=O)(=O)N2CCCCC2)cc1 | 7.4% | 22.2% | ? | 0.5% | 5.01µM* | 1.5%
O=C(N/N=C1\CCc2ccccc21)c1ccccc1O | -4.9% | -7.6% | -14.1% | -9.8% | -18.4% | 12.6µM*
N#CN=c1snc(-c2ccccc2)n1-c1ccc(Br)cc1 | . | . | ? | . | 3.16µM* | .
O=C1/C(=C/c2ccncc2)CCC/C1=C\c1ccncc1 | ? | -11.9% | 11.2µM* | -14.0% | 10µM* | -5.8%
Cc1ncc2c(c1CNC(=O)c1ccc3c(c1)OCO3)CCN(C(=O)c1scc3c1CCCC3)C2 | . | . | 9.5% | . | -9.8% | .
Cc1ccc(-c2nn(-c3ccccc3)cc2C=C2SC(=S)N(CCS(=O)(=O)O)C2=O)cc1 | 47.8% | 31.6µM* | -14.4% | 0.8% | -1.7% | .
COc1cc(OC)cc(-c2nc3cc(C)ccc3o2)c1 | ? | 20.1% | . | -19.5% | . | 14.1µM*
c1ccc2sc(-c3ccncc3)nc2c1 | 1.8% | -10.1% | -13.8% | -17.4% | i | ?
CCC1CN(CCNC(=O)c2cccc(C(=O)OC)c2)Cc2cc(OC)ccc2O1 (centres undefined) | . | . | -2.6% | . | -14.0% | .
COc1cc2c(cc1OC)-c1nnnn1C(C)(C)C2 | -6.4% | -9.3% | . | -10.7% | . | -0.9%
COC(=O)c1sccc1S(=O)(=O)N1CCC(n2c(CC3CCCC3)nc3cccnc32)CC1 | . | . | -4.9% | . | -10.8% | .
Cc1cc(C)cc(NS(=O)(=O)c2cnc(Cl)c(Cl)c2)c1 | 8.3% | 10.8% | ? | 5.3% | . | -0.7%
CCN(CC)CCCNc1ccc2ncn3c4ccc(O)cc4c(=O)c1c23 | 11.1% | -26.9% | ? | -2.4% | 0.891µM* | .
O=C(Nc1ccc2c(c1)OCO2)c1ccccn1 | -15.3% | 19.8% | . | -24.5% | . | .
Cc1ccnc(Nc2nc(-c3sc(C)nc3C)cs2)c1 | -11.5% | -10.8% | ? | 3.6% | 3.55µM* | .
Cn1nnnc1Sc1ncnc2scc(-c3ccc(F)cc3)c12 | -17.0% | 0.8% | ? | 1.0% | 10µM* | -0.4%
S=C(SSC(=S)N1CCOCC1)N1CCOCC1 | 0.8%[18.4 µM] | 89.4% | -14.2% | 3.16µM* | 10.1% | .
NS(=O)(=O)c1ccc(CCNC(=O)c2ccc[nH]c2=S)cc1 | 8.91µM* | 120.5% | -8.1% | 0.5% | -6.7% | -6.6%
CN1C(=O)C(=Cc2cccnc2)C(=O)N(C)C1=O | 1.8% | 7.9% | -13.8% | ? | -17.2% | 2.2%
COc1ccc(C(=O)c2c(C(F)(F)F)oc3c2C(=O)c2ccccc2C3=O)cc1OC | ? | ? | 5.62µM* | -1.5% | . | 8.8%
CCC1(C2CCN(C(=O)c3cc(F)ccc3F)CC2)NC(=O)N(CCc2scnc2C)C1=O (centres undefined) | . | . | 20.6% | . | -5.0% | .
c1ccc(CN2CCOCC2)cc1 | -10.8% | -2.1% | -20.3% | -4.8% | i | 1.8%
O=C(N/N=C/c1ccc([N+](=O)[O-])o1)c1ccc(O)cc1 | -4.9%[18.4 µM] | -7.0% | ? | 4.0% | 12.6µM* | 0.4%
O=C1c2ccccc2C(=O)c2[nH]c(=O)[nH]c21 | 0.0% | -14.8% | 2.82µM* | -5.2% | 1.26µM* | -8.9%
Nc1ccccc1N=Nc1ccccc1N | ? | 31.6µM* | -26.9% | -3.7% | -23.4% | -7.7%
SMILES | RE007 growth inh | AMA1-RON2 inh | Vaccinia Venus | Tb PYK inh | Vaccinia mCherry | LmPK inh
Cc1ccc(C)c(-n2sc3ccc(F)cc3c2=O)c1 | ? | 8.7% | ? | ? | ? | .
O=C1CC(c2ccc(Cl)c([N+](=O)[O-])c2)c2ccc3ccccc3c2N1 (centres undefined) | 14.4% | 0.1% | ? | 0.4% | 11.2µM* | -3.0%
O=C(O)c1ccc2c(c1)[C@@H]1C=CC[C@@H]1[C@H](c1ccccn1)N2 | -8.7% | 12.6µM* | . | -15.4% | . | .
S=c1[nH]nc(-c2ccc(Cl)cc2Cl)n1-c1ccc2c(c1)OCCO2 | 2.0% | 84.4% | -7.5% | 6.31µM* | -10.3% | ?
Cc1cc(NS(=O)(=O)c2ccc(NC(=O)c3ccc(F)cc3)cc2)nc(C)n1 | 47.1% | -6.7% | . | -6.1% | . | .
Cc1ccccc1C(=O)NC1CCN(Cc2ccccc2)CC1 | -26.2% | 3.6% | 4.8% | -1.8% | i | -0.7%
Cc1cc(C)n2nc(C(=O)NCC3Cc4cccc(-c5ccc(S(C)(=O)=O)cc5)c4O3)cc2n1 (centres undefined) | . | . | -1.4% | . | -10.5% | .
CCC1CN(CCNC(=O)c2scc3c2OCCO3)Cc2cc(OC)ccc2O1 (centres undefined) | . | . | -1.5% | . | -10.5% | .
Cc1ccc(C(=O)Nc2cccc(-c3nc(CNC(=O)C4(C)CC4)c(C)o3)c2)s1 | . | . | -14.7% | . | -12.7% | .
COC(c1ccc2c(c1)CN(C(=O)Cn1nc(C)c3ccccc3c1=O)CCO2)C1CCCCC1 (centres undefined) | . | . | -7.7% | . | -17.6% | .
Cc1cccc(C(=O)N2CCCCCC2)c1 | 2.2% | -0.4% | -6.9% | -1.5% | -17.2% | 0.9%
C1CCC(C(CC2CCCCN2)C2CCCCC2)CC1 (centres undefined) | 1.3%[18.4 µM] | 7.6% | 12.6µM* | -1.6% | 11.2µM* | 1.6%
O=C(O)c1ccc(NC2=C/C(=N/S(=O)(=O)c3cccs3)c3ccccc3C2=O)cc1 | ? | ? | 7.9% | -9.9% | -6.2% | .
Cc1cccc2c(N3CCCC3)nc(CNS(=O)(=O)c3ccc4ccccc4c3)nc12 | . | . | 7.8% | . | -12.9% | .
CN(C)c1ccc(CNC(=O)C2(C)Cc3c(-c4ccc5c(c4)OCO5)ccnc3O2)cc1 (centres undefined) | -10.0% | 28.2µM* | ? | -5.5% | -14.5% | .
CN(C)c1ccc(CCc2ccc(N)cc2)cc1 | 10.6% | ? | 16.7% | 3.3% | ? | .
COc1ccc2[nH]c(=O)c(C(=O)O)cc2c1 | 5.5% | 24.7% | -3.1% | 2.0% | -4.9% | -0.4%
N/C(=N\OC(=O)c1ccc(Cl)cc1)c1[nH]ncc1Br | ? | 70.6% | . | ? | . | 10µM*
COC(=O)c1ccccc1-c1cc(C)cc2c1OC(CNC(=O)c1cnc(C)cn1)C2 (centres undefined) | . | . | 14.1% | . | 2.8% | .
CN(C)c1ccc(/C=C/c2cc3ccccc3cn2)cc1 | . | . | -29.0% | . | -28.2% | .
CC1CCCCN1CC(=O)Nc1ccc(N2CCCCCC2)cc1 (centres undefined) | -5.2% | 28.2µM* | -17.1% | 8.6% | -12.4% | -11.7%
